Source: PubChem BioAssay (NCATS)
Inconclusive results are not listed. Activity calls are given as the source filed them. Unless noted, calls follow the shape of the dose curve; as a rule, active = well fitted curve in the direction sought with a large enough effect; inconclusive = small, poorly fitted or top-dose-only effect, or another doubt; inactive = no such curve, though single readings can be large; an effect the other way counts as inactive or inconclusive.

Columns and labels:
[1] = target: Lysosomal acid glucosylceramidase (Homo sapiens) (UniProt P04062); assay: Glucocerebrosidase-p2 (AID 348; in the data active = potency below about 10 µM; also: potency is read from the fitted curve at half-maximal effect); conditions: purified GBA, blue fluorogenic substrate, 40 min
Chain of Lysosomal acid glucosylceramidase (Homo sapiens) (P04062 whole entry, looked up): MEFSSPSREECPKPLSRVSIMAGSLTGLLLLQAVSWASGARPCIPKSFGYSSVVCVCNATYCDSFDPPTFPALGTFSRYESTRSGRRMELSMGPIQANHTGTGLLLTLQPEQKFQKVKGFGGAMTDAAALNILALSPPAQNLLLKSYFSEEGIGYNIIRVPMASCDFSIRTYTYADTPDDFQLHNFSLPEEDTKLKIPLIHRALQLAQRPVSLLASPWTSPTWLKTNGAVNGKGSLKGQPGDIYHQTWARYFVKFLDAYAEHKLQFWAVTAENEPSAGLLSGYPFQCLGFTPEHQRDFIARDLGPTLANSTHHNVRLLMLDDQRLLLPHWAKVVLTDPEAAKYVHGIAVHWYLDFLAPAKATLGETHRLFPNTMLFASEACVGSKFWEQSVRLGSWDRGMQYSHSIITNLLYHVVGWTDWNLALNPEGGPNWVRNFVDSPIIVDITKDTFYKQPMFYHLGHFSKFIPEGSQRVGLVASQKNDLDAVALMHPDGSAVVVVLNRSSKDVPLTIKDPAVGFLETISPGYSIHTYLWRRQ
How it was run: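 Compounds titrated from 0.6 nM upwards against 0.2 nM enzyme in pH 5.9 citric acid/KH2PO4, taurocholate, tween-20; blue fluorogenic substrate 80 uM, 40 min room temperature, stopped and read Ex 365/Em 440 for AC50.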

[2] = AP1 Signaling Pathway (AID 357; active = well fitted curve in either direction with a large enough effect, not every such curve was filed as active;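 also: ME-180 reporter cells stimulated with EGF at its EC50 level; % is scaled to controls: 0 for no effect and ±100 for the full control effect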); conditions: ME-180 (cervical carcinoma) AP-1-bla reporter, EGF-induced, beta-lactamase ratio, 5 h; at 7.69 µM (top of the series) unless noted
How it was run: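 Cells are seeded overnight, exposed to compound titrations and an EC50 level of EGF for 5 hours at 37 °C, then loaded with CCF4 dye for 2.5 hours. Beta-lactamase activity under the AP-1 element is read as a blue/green ratio.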

[3] = target: Mitogen-activated protein kinase 10 (Mus musculus) (UniProt Q61831); assay: JNK3 AlphaScreen Assay (AID 530; active = well fitted curve in either direction with a large enough effect, not every such curve was filed as active;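 also: kinase came from lysate of stimulated human HepG2 cells; signal reports phosphorylation of biotinylated GST-cJun 1-79 at Ser73 with 10 µM ATP; % is scaled to controls: 0 for no effect and ±100 for the full control effect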); conditions: JNK3 lysate, c-Jun phosphorylation; series mostly up to 57.1 µM
How it was run: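 JNK3 came from HepG2 lysates pre-activated with IL-1beta and TNF-alpha and phosphorylated biotinylated GST-cJun (1-79) at 10 uM ATP, pH 7.6, room temperature. Compounds were titrated. AlphaScreen signal used anti-phospho-cJun (Ser73) antibody.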

[4] = target: 3',5'-cyclic-AMP phosphodiesterase 4B (Homo sapiens) (UniProt Q07343); assay: qHTS Assay for Inhibitors of PDE-IV (AID 607; active = well fitted activation curve with a large enough effect in the main read-out, with a control signal flat, not every such curve was filed as active; also: % of control where 0% means no effect); conditions: HEK293 ACTOne CNG channel cells, membrane potential fluorescence; series mostly up to 22.9 µM
Chain of 3',5'-cyclic-AMP phosphodiesterase 4B (Homo sapiens) (Q07343 whole entry, looked up): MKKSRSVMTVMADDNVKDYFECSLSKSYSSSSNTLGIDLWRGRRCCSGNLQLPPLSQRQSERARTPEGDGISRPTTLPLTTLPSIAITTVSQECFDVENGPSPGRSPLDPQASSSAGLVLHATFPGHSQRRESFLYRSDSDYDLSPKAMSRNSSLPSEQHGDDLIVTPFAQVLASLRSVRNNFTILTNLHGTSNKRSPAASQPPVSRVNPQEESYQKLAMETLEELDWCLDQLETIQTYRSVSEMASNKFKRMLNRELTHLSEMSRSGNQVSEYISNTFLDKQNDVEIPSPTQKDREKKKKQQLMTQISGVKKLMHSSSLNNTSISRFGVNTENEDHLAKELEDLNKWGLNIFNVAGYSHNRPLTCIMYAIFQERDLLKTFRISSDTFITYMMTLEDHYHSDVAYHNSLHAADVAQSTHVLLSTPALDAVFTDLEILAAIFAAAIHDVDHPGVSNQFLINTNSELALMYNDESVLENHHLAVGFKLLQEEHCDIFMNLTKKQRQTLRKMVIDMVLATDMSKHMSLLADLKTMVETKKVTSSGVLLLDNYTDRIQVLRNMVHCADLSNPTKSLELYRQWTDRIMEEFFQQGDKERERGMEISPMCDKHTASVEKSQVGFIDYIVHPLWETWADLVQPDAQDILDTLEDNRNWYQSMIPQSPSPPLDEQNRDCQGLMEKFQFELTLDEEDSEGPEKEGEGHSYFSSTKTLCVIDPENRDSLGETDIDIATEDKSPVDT
How it was run: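 ACTOne HEK293 cells carry a modified cAMP-gated CNG channel and express endogenous PDE4; plated 1000 cells/well, compounds up to 22.9 uM final. Membrane-potential dye fluorescence (ex 535/em 590) was read; parental cells received 10 uM forskolin + 100 uM RO 20-1724.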

[5] = target: ATP-dependent 6-phosphofructokinase (Trypanosoma brucei brucei) (UniProt O15648); assay: qHTS Assay to Find Inhibitors of T. brucei phosphofructokinase: hit validation (AID 492961);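 also: luminescence reports ADP formed as PFK phosphorylates fructose-6-phosphate with ATP; % is scaled to controls: 0 for no effect and ±100 for the full control effect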; conditions: T. brucei PFK, ADP-Glo luminescence; series mostly up to 51.4 µM
Chain of ATP-dependent 6-phosphofructokinase (Trypanosoma brucei brucei) (O15648 whole entry, looked up): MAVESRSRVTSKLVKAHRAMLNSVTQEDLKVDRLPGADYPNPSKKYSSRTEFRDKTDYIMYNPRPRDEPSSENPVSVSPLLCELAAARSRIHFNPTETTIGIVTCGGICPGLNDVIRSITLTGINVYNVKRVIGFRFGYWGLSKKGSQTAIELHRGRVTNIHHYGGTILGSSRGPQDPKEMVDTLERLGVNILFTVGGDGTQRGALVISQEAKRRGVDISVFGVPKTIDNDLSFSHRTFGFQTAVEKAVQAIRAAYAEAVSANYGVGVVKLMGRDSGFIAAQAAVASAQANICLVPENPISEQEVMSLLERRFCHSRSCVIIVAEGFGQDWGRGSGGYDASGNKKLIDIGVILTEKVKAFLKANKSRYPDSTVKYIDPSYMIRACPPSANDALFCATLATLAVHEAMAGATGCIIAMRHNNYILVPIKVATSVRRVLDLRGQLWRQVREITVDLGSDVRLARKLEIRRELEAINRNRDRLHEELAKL
How it was run: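 PFK 1.25 nM, F6P 0.5 mM, ATP 0.1 mM, MgCl2 5 mM, 0.1 M TEA pH 8.0, Tween20 0.01%, BSA 0.1%; 45 min RT. ADP-Glo two-step detection, luminescence. qHTS titration; curve fitting with curve-class categorization.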

[6] = target: Ubiquitin carboxyl-terminal hydrolase 1 (Homo sapiens) (UniProt O94782); assay: Inhibitors of USP1/UAF1: Pilot qHTS (AID 504865); conditions: purified USP1/UAF1, Ub-rhodamine cleavage fluorescence; series mostly up to 114 µM;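 also: rhodamine fluorescence freed from ubiquitin-rhodamine substrate followed over time; top concentration of the series differs between compounds; % is scaled to controls: 0 for no effect and ±100 for the full control effect; nearly all actives have a fitted effect of over 35% in size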
How it was run: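 1nM USP1/UAF1 + cpd, 15 min RT; start w/ Ub-Rho 150nM final; kinetic FL 480/540 nm, 6 reads q60 s. Buffer 50mM HEPES pH 7.8, 0.5mM EDTA, 1mM TCEP, 0.01% Tween-20, 0.1 mg/ml BSA.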

[7] = S16 Schwann cell viability assay (CellTiter-Glo assay) (AID 624031); conditions: S16 rat Schwann cells viability, 24 h; series mostly up to 57.5 µM;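 also: cellular ATP luminescence as a viability measure; plate controls were DMSO-treated cells for no effect and cell-free wells for full effect; nearly all actives have a fitted effect of over 70% in size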
How it was run: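 This viability control uses native rat S16 Schwann cells grown in DMEM plus 10% FBS. After a 24 h compound treatment at 37 °C, CellTiter-Glo luminescence reports ATP content, scaled against DMSO-treated and cell-free wells.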

[8] = S16 Schwann cell PMP22 intronic element firefly luciferase assay (AID 624032); conditions: S16 rat Schwann cells, PMP22 element FLuc, 24 h; series mostly up to 57.5 µM;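 also: plate controls were DMSO for no effect and PTC124 positive control mean for full effect; nearly all actives have a fitted effect of over 30% in size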
How it was run: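 Rat S16 Schwann cells stably carrying a PMP22 intronic element-driven Fluc reporter were seeded overnight, then exposed to compounds for 24 h at 37 °C. Luminescence was normalized to PTC124 (positive control) and DMSO (0% activity).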

[9] = S16 Schwann cell PMP22 intronic element beta-lactamase assay (AID 624044; calls by dose curve;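 also: 0% = DMSO and -100% = potassium clavulanate positive control; nearly all actives have a fitted effect of over 15% in size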); conditions: S16 rat Schwann cells, PMP22 element beta-lactamase FRET, 24 h; series mostly up to 38.3 µM
How it was run: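 Rat S16 Schwann cells with beta-Lac driven by a PMP22 intronic element, compound-treated 24 h at 37 °C. LiveBLAzer FRET B/G read: 460 nm normalized to potassium clavulanate vs DMSO; 535 nm FRET as viability; concentration-effect curves classified.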

[10] = qHTS profiling for inhibitors of Plasmodium falciparum proliferation (AID 504749); also: nearly all actives have a fitted effect of over 60% in size; also: potency is read from the fitted curve at half-maximal effect;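 as to activity, negative = inhibition: 0% = DMSO vehicle and full inhibition = artemisinin control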; conditions: P. falciparum in erythrocytes, SYBR Green DNA, 72 h, at 28.7 µM (top of the series)
How it was run: (§1)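 P. falciparum-infected erythrocytes (0.3% parasitemia, 2.5% hematocrit final) were exposed to compounds for 72 h at 37 C in 5% CO2, then lysed with SYBR Green buffer overnight at room temperature; parasite DNA fluorescence was normalized to artemisinin and DMSO controls.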

[11] = test system: 3D7; assay: as above; conditions: P. falciparum in erythrocytes, SYBR Green DNA, 72 h; series mostly up to 28.7 µM
How it was run: as §1

[12] = test system: CP191; assay: as above; conditions: P. falciparum in erythrocytes, SYBR Green DNA, 72 h; series mostly up to 28.7 µM
How it was run: as §1

[13] = test system: CP237; assay: as above; conditions: P. falciparum in erythrocytes, SYBR Green DNA, 72 h; series mostly up to 28.7 µM
How it was run: as §1

[14] = test system: CP250; assay: as above; conditions: P. falciparum in erythrocytes, SYBR Green DNA, 72 h; series mostly up to 28.7 µM
How it was run: as §1

[15] = test system: CP252; assay: as above; conditions: P. falciparum in erythrocytes, SYBR Green DNA, 72 h; series mostly up to 28.7 µM
How it was run: as §1

[16] = test system: Dd2; assay: as above; conditions: P. falciparum in erythrocytes, SYBR Green DNA, 72 h; series mostly up to 28.7 µM
How it was run: as §1

[17] = test system: FAB9; assay: as above; conditions: P. falciparum in erythrocytes, SYBR Green DNA, 72 h; series mostly up to 28.7 µM
How it was run: as §1

[18] = test system: HB3; assay: as above; conditions: P. falciparum in erythrocytes, SYBR Green DNA, 72 h; series mostly up to 28.7 µM
How it was run: as §1

[19] = test system: PC15; assay: as above; conditions: P. falciparum in erythrocytes, SYBR Green DNA, 72 h; series mostly up to 28.7 µM
How it was run: as §1

[20] = test system: PC26; assay: as above; conditions: P. falciparum in erythrocytes, SYBR Green DNA, 72 h; series mostly up to 28.7 µM
How it was run: as §1

[21] = test system: PC49; assay: as above; conditions: P. falciparum in erythrocytes, SYBR Green DNA, 72 h; series mostly up to 28.7 µM
How it was run: as §1

[22] = test system: W2; assay: as above; conditions: P. falciparum in erythrocytes, SYBR Green DNA, 72 h; series mostly up to 28.7 µM
How it was run: as §1

[23] = target: Cytochrome P450 1A2 (Homo sapiens) (UniProt P05177); assay: p450-cyp1a2 (AID 410; calls by dose curve; also: potency is read from the fitted curve at half-maximal effect;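 as to activity change, negative = inhibition: -100% = full effect of reference inhibitor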); conditions: recombinant CYP1A2, luciferin-ME demethylation, luminescence; series mostly up to 11.4 µM
Chain of Cytochrome P450 1A2 (Homo sapiens) (P05177 whole entry, looked up): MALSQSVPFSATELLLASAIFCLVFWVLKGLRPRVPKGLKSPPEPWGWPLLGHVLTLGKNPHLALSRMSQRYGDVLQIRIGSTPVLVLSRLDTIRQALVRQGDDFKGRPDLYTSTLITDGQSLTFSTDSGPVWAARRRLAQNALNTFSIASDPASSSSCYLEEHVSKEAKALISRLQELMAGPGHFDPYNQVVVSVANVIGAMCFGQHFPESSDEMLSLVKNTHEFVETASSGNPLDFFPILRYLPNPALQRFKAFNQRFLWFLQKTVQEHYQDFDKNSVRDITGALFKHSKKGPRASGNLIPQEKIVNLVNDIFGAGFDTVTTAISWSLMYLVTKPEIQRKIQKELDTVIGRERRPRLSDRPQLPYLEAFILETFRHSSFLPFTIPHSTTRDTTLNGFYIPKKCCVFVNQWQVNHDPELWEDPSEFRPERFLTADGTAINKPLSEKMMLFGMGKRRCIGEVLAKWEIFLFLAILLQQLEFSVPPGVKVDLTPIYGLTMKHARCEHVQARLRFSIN
How it was run: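 Human CYP1A2 (20nM) demethylated Luciferin-ME at its Km (100uM) in 100mM KPO4. After 10 min compound preincubation, NADPH regeneration ran the reaction 60 min at room temperature. Luciferin was read by luminescence, normalized to 57 uM furafylline.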

[24] = target: Glucocorticoid receptor (Homo sapiens) (UniProt P04150); assay: GR-GFP Redistribution (AID 450;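 active = compounds whose dose series gives a full or clear partial fitted curve of increased nuclear translocation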; also: potency is read from the fitted curve at half-maximal effect); conditions: U2OS GR-GFP nuclear translocation, laser cytometry, 2 h
Chain of Glucocorticoid receptor (Homo sapiens) (P04150 whole entry, looked up, the tested form may be a part): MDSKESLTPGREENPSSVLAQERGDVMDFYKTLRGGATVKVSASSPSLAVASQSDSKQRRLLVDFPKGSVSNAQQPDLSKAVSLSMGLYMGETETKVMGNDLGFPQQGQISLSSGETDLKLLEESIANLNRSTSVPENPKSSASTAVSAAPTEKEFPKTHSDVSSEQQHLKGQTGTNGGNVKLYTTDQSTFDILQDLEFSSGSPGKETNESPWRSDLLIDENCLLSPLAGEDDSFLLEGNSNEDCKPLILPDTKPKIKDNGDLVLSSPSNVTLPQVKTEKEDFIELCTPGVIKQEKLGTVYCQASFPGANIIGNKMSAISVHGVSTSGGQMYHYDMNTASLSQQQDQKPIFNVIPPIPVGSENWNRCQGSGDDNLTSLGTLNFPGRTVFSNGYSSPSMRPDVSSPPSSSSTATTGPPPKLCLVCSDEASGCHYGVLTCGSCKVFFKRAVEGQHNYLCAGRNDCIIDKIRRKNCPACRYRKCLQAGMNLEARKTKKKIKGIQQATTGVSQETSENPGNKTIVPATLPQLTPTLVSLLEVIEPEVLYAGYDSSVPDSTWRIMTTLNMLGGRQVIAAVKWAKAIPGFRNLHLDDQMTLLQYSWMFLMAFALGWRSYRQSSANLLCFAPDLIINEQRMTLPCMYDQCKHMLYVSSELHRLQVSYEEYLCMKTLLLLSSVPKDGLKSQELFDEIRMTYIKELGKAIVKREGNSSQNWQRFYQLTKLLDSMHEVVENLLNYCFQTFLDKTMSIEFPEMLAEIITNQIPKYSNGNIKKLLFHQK

[25] = target: Glucocorticoid receptor (Homo sapiens) (UniProt P04150); assay: GR-EFC Redistribution (AID 451; calls by dose curve; also: potency is read from the fitted curve at half-maximal effect); conditions: CHO-K1 GR-EFC translocation, beta-gal luminescence, 2 h
How it was run: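 CHO-K1 cells stably expressing nuclear-localized β-gal enzyme acceptor and GR fused C-terminally to the enzyme donor fragment; ligand-driven nuclear translocation restores β-gal by complementation. Compounds titrated up to 46 uM final, 2 h at 37 °C; luminescence read.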

[26] = target: Cytochrome P450 2C9 (Homo sapiens) (UniProt P11712); assay: qHTS Assay for Inhibitors and Substrates of Cytochrome P450 2C9 (AID 883); conditions: recombinant CYP2C9, luciferin-H luminescence, 60 min; series mostly up to 57.1 µM; also: % is scaled to controls: 0 for no effect and ±100 for the full control effect; nearly all actives have a fitted effect of over 60% in size
Chain of Cytochrome P450 2C9 (Homo sapiens) (P11712 whole entry, looked up): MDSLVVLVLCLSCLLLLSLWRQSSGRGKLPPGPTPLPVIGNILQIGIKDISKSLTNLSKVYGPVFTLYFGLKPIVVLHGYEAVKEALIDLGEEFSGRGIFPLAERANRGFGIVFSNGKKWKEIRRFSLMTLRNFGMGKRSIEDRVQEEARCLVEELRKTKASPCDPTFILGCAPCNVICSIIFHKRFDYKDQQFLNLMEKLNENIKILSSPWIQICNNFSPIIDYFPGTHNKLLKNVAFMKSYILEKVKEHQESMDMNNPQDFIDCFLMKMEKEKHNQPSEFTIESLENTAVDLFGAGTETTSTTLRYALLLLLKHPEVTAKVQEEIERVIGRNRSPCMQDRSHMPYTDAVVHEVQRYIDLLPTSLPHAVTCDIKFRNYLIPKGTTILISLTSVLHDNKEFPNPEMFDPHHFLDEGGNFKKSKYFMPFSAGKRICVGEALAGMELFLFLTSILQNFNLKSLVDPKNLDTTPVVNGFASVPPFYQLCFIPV
How it was run: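 Human CYP2C9 (10nM) hydroxylated Luciferin-H (100uM, at its KM) to luciferin in 25mM KPO4. Compound was preincubated 10 min at 37C, then NADPH regeneration started a 60 min reaction at 37C. Luminescence was read after detection reagent, normalized to 57uM sulphaphenazole.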

[27] = target: Cytochrome P450 2D6 (Homo sapiens) (UniProt P10635); assay: qHTS Assay for Inhibitors and Substrates of Cytochrome P450 2D6 (AID 891); conditions: recombinant CYP2D6, luciferin-ME EGE luminescence; series mostly up to 11.4 µM;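 also: luciferin methyl ether substrate demethylated by CYP2D6 with NADPH regeneration; % is scaled to controls: 0 for no effect and ±100 for the full control effect; nearly all actives have a fitted effect of over 60% in size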
Chain of Cytochrome P450 2D6 (Homo sapiens) (P10635 whole entry, looked up): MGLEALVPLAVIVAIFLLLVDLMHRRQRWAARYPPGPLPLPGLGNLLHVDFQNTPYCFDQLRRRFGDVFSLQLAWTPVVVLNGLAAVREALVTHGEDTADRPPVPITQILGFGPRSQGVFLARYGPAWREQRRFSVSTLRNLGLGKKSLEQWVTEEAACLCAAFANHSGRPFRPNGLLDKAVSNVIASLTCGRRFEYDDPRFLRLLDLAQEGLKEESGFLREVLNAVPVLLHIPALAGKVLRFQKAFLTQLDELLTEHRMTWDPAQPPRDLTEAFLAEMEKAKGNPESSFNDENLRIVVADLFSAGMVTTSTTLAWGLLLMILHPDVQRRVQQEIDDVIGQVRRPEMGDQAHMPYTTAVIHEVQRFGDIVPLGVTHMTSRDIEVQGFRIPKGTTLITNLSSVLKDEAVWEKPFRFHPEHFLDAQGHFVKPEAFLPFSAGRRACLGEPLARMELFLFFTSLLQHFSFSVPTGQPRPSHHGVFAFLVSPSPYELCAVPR
How it was run: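 Human CYP2D6 (5 nM) with 30 uM Luciferin-ME EGE (at Km) in 100 mM KPO4, compound preincubated 10 min, then NADPH regeneration system for 60 min at room temperature. Luciferin read by luminescence; normalized to 1.43 uM quinidine.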

[28] = target: Cytochrome P450 2C19 (Homo sapiens) (UniProt P33261); assay: qHTS Assay for Inhibitors and Substrates of Cytochrome P450 2C19 (AID 899); conditions: recombinant CYP2C19, luciferin-H EGE luminescence; series mostly up to 11.4 µM; also: % is scaled to controls: 0 for no effect and ±100 for the full control effect; nearly all actives have a fitted effect of over 60% in size
Chain of Cytochrome P450 2C19 (Homo sapiens) (P33261 whole entry, looked up): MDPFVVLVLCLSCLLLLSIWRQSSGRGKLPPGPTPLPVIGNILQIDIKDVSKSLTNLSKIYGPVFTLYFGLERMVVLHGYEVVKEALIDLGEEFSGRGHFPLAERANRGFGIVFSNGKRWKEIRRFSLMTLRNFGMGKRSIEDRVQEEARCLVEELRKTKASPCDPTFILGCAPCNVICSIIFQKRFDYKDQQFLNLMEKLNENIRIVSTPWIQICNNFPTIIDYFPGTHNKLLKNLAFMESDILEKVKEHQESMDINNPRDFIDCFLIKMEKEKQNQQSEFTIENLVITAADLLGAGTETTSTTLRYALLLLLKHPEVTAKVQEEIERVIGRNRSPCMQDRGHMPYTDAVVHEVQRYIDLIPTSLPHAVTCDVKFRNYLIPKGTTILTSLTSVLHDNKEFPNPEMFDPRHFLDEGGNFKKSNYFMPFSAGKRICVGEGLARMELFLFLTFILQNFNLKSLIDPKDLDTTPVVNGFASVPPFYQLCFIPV
How it was run: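 Human CYP2C19 (5nM) with Luciferin-H EGE at 10uM (its KM) in 50mM KPO4 was preincubated with compound for 10 min at 37C. NADPH regeneration started a 60 min 37C reaction. Luciferin was read by luminescence, normalized to 57uM ketoconazole.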

O=C1C[C@@H]2OCC=C3CN4CC[C@]56c7ccccc7N1[C@@H]5[C@@H]2[C@H]3C[C@H]46 (tested in a mixture with another compound)
active: Potency [13] 8.91 µM | Potency [16] 10 µM | Potency [22] 6.75 µM
inactive: Potency [1] > 11.4 µM | activity change, negative = inhibition [2] 5.95% | activity change, negative = inhibition [3] 1.78% [at 11.4 µM] | outcome [4] | outcome [5] | Potency [6] | outcome [7] | outcome [8] | outcome [9] | activity, negative = inhibition ([10]; parasite line A) -29.7% | activity, negative = inhibition ([10]; parasite line B) -15.1% | Potency [11] | Potency [12] | Potency [14] | Potency [15] | Potency [17] | Potency [18] | Potency [19] | Potency [20] | Potency [21]

O=C(c1ccccc1)[C@H]1[C@H](c2ccccc2[N+](=O)[O-])N1C1CCCCC1 (some centres not stated)
inactive: Potency [1] > 11.4 µM | Potency [24] > 46 µM | Potency [25] > 9.22 µM | activity change, negative = inhibition [3] -6.49% [at 11.4 µM] | outcome [4]
active: Potency [23] 0.631 µM

NNc1c(C(N)=O)c2c(N)ncnc2n1[C@@H]1O[C@H](CO)[C@@H](O)[C@@H]1O
inactive: Potency [1] > 11.4 µM | activity change, negative = inhibition [23] -11.2% [at 2.29 µM] | Potency [25] > 9.22 µM | activity change, negative = inhibition [3] -2.85% [at 11.4 µM] | outcome [4] | activity change, negative = inhibition [26] -2.73% [at 11.4 µM] | Potency [27] | Potency [28]
